Source: PubChem BioAssay (National Center for Advancing Translational Sciences (NCATS))
Akt phos inh: HTS Assay for Inhibitors of Akt Phophorylation: Primary Screen. activity change, % for hits at 50 µM. Neuro2A IGF-stimulated pAkt S473 HTRF, 20 min; hits give low values. 0.32% of 360,000 active; in the data active = activity change below about -80%; inconclusive = mostly about -51% to -80%; note: % is set by controls: 0 for no effect and ±100 for the full control effect
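Single-point screen (50 µM final compound) in Neuro2A cells stimulated 20 min with 6 nM IGF at 37 deg C. After lysis, Ser473-phosphorylated Akt read by HTRF (ex 330 nm, em 615/665 nm) as the 665/615 ratio.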
Glioma ERSR ind: qHTS for Inducers of the Endoplasmic Reticulum Stress Response (ERSR) in Human Glioma: qHTS. U87-MG GRP78 promoter luciferase reporter, 16 h. Potency, µM, without a hit: at the highest dose activation, actives largely listed as activators. 0.02% of 420,000 active. AID 602332, 2012; note: potency is the fitted concentration of half-maximal effect; series mostly up to about 76 µM; % of control where 0% means no effect; nearly all actives have a fitted effect of over 35% in size
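Stably transfected U87-MG glioma cells carrying a GRP78-based luciferase sensor; 16 h compound incubation. Luminescence end-point read 10 min after Bright-Glo addition at room temperature.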
RGS4 inh: Inhibitors of Regulator of G Protein Signaling (RGS) 4: qHTS; 0.039% of 390,000 active; Transcreener GDP fluorescence polarization, RGS4-accelerated GTP hydrolysis; Regulator of G-protein signaling 4 (Homo sapiens), P49798; Potency, µM (doses to about 114 µM), without a hit: at the highest dose activity change, negative = inhibition, most hits filed as inhibitors; AID 504845, 2011; note: potency is the fitted concentration of half-maximal effect; % is set by controls: 0 for no effect and ±100 for the full control effect; nearly all actives have a fitted effect of over 75% in size
Target sequence (P49798 whole entry, looked up): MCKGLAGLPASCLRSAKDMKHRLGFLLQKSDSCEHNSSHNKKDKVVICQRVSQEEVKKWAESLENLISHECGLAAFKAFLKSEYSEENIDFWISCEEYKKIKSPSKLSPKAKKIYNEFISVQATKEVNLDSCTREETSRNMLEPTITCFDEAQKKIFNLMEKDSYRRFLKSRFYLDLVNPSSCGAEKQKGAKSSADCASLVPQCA
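MLSMR compounds (23 nl, pin-transferred) preincubated 10 min at room temperature with a 500nM (2x) first reagent, then RGS4 at 900nM (2x) plus Transcreener GDP mix added; fluorescence polarization (620/688 nm) read before and after 90 min at 30 °C.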
CtBP-E1A blk: qHTS Assay for Inhibitors of the CtBP/E1A Interaction. 0.49% of 340,000 active. CtBP / adenovirus E1A interaction (AlphaScreen). AlphaScreen GST-E1A/His-CtBP binding, 1536-well; hits give low values. AID 651724, 2012. activity change, % (no concentration beside the values); in the data active = activity change below about -65%; inconclusive = mostly about -30% to -63%; note: % is set by controls: 0 for no effect and ±100 for the full control effect
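In 5 uL wells, 23 nL compound meets equimolar GST-E1A and His-CtBP (5X stock 125 nM each) for 2 h, 37 °C. Beads (5X, 50 ug/mL) then 1 h, 37 °C, dark.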
Six1-Eya2 blk: qHTS Assay for Inhibitors of the Six1/Eya2 Interaction; AlphaScreen GST-Six1/His-Eya2 binding, biochemical; hits give low values; Homeobox protein SIX1 (Homo sapiens) + Protein phosphatase EYA2 (Homo sapiens), …; AID 651725, 2012; activity change, % (test concentration not listed); 0.56% of 360,000 active; in the data active = activity change below about -65%; inconclusive = mostly about -30% to -63%; note: % is set by controls: 0 for no effect and ±100 for the full control effect
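AlphaScreen luminescence read after one hour at 37 °C in darkness. Pin-transferred compounds met GST-Six1 and His-Eya2 protein (5X stock 250 nM/500 nM) plus glutathione donor and Ni-chelate acceptor beads (5X, 50 ug/mL).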
An asterisk follows results filed as active; [ ] = remark or other dose. Most compounds without a hit are left out; they make up all but 0.88% or so of the library. Unless noted, calls come from the whole dose curve; as a rule, active = well fitted curve in the direction sought with a large enough effect; inconclusive = small, poorly fitted or top-dose-only effect, or another doubt; inactive = no such curve, though single readings can be large; an effect the other way counts as inactive or inconclusive.

For CN(C)c1ccc(/C=C/c2ccnc3ccc(Br)cc23)cc1 the results were Glioma ERSR ind 0%.
For Cc1ccnc2c(N)cccc12 the results were Glioma ERSR ind 3%.
For CCCS(=O)(=O)c1ncc(Cl)c(C(=O)Nc2sc3c(c2C(=O)NCC)CCCC3)n1 the results were Glioma ERSR ind -5%.
Screening Cn1cc(/C=C/c2ccc3ccccc3n2)c2ccccc21 returned Glioma ERSR ind 4%.
Screening O=C(NCC1(N2CCOCC2)CCCCCC1)c1cnn(-c2nccc(-c3ccco3)n2)c1C1CC1 returned Glioma ERSR ind -4%.
For Nc1ccc(N)c(C(=O)O)c1 the results were Akt phos inh inactive, Glioma ERSR ind -3%, RGS4 inh inconclusive, CtBP-E1A blk inconclusive and Six1-Eya2 blk -82*.
Screening Oc1c(C(c2ccccn2)N2CCCCC2)cc(Cl)c2cccnc12 (stereo not given) returned Akt phos inh inactive, Glioma ERSR ind -7%, RGS4 inh -19%[56.9 µM], CtBP-E1A blk -93* and Six1-Eya2 blk -92*.
Screening O=C(Nc1c(C(=O)Nc2cccc(F)c2)oc2ccccc12)c1ccc2c(c1)OCO2 returned Akt phos inh -112%*, Glioma ERSR ind -2%, RGS4 inh 8%, CtBP-E1A blk -7 and Six1-Eya2 blk -6.
Screening O=C(NC1CCC(n2cc(C(=O)NC3CC3)nn2)CC1)C(=O)c1ccccc1 (stereo not given) returned Glioma ERSR ind -3%.
CN(C)c1nc(NC2CCC(NC(=O)c3ccc(F)c(F)c3)CC2)nc2ccccc12 (stereo not given) was read as Glioma ERSR ind 5%.
Screening CN(Cc1cnc2ccccn12)C(=O)c1cc(NC(=O)c2ccccc2)cc2ncn(C3CCCC3)c12 returned Glioma ERSR ind -1%.
For Cn1nc(CC(=O)Nc2ccc3c(c2)CCC3)c2ccccc2c1=O the results were Akt phos inh -126%*, Glioma ERSR ind -3%, RGS4 inh 0%, CtBP-E1A blk -2 and Six1-Eya2 blk -1.
CC(=O)c1ccc(F)c(-c2cc(C)cc3c2OC(CNC(=O)C2CCCCN2C)C3)c1 (stereo not given) was read as Glioma ERSR ind -6%.
For CCCCOc1ccccc1Cn1c(=O)oc2ccccc21 the results were Akt phos inh -112%*, Glioma ERSR ind 4%, RGS4 inh -10%, CtBP-E1A blk 22 and Six1-Eya2 blk 50.
`CN(C(=O)Nc1ccc(Cl)cc1)c1c2c(nn1C)CCCC2` gave Akt phos inh -87%*, Glioma ERSR ind -4%, RGS4 inh 17%, CtBP-E1A blk 6 and Six1-Eya2 blk 0.
Screening Cc1cc(O)c(-c2cc(C(=O)Nc3ccc(S(=O)(=O)N4CCOCC4)cc3)[nH]n2)cc1C returned Akt phos inh inactive, Glioma ERSR ind -1%, RGS4 inh -7%, CtBP-E1A blk -72* and Six1-Eya2 blk inconclusive.
Screening COc1cc(-n2c(C)nc3cc(C(=O)N4CCOCC4)ccc32)cc(OC)c1OC returned Akt phos inh -114%*, Glioma ERSR ind -4%, RGS4 inh -25%, CtBP-E1A blk 7 and Six1-Eya2 blk 10.
For CCCN(c1ccc(C(C)C)cc1)S(=O)(=O)c1ccc2c(c1)oc(=O)n2CC(=O)OCC the results were Glioma ERSR ind 20µM* and RGS4 inh 15%.
Screening CCc1cc2c(CN3CCN(C)CC3)cc(=O)oc2cc1O returned Akt phos inh inactive, Glioma ERSR ind -4%, RGS4 inh 1%, CtBP-E1A blk -2 and Six1-Eya2 blk -1.
`Cc1cccc(Oc2nc(-c3ccccn3)nc3ccccc23)c1` gave Akt phos inh inactive, Glioma ERSR ind 4%, RGS4 inh -17%, CtBP-E1A blk inconclusive and Six1-Eya2 blk inconclusive.
O=C(C[N+]12CN3CN(CN(C3)C1)C2)c1ccc(O)c(O)c1 was read as Glioma ERSR ind -4%.
O=C(Nc1cccc(N2CCC(NCc3cnn(-c4ccccc4)n3)CC2)c1)c1cccnc1 was read as Glioma ERSR ind -5%.
Screening COc1ccccc1NC(=O)CSc1nn2c(=O)c(C)nnc2s1 returned Akt phos inh inactive, Glioma ERSR ind 4%, RGS4 inh 14%, CtBP-E1A blk -82* and Six1-Eya2 blk inconclusive.
